Results with a measured potency or affinity are listed apart. Inconclusive results are not listed. Active and inactive are the calls of the source.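 Rule for the calls: active = every replicate test called active, with signal dropping and a potency found within twice the top tested dose; inconclusive = replicate test calls disagree with each other; inactive = all replicate tests inactive, including signal rising.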
Test: growth inhibition of intracellular T. cruzi, dose response, cell-based, plate reader, dry powder samples (AID 651845)
Settings: T. cruzi beta-gal in NIH3T3, GalScreen luminescence, 90 h; series mostly up to 16 µM

| SMILES | outcome |
| --- | --- |
| CC(C)N1C[C@H](C)[C@@H](CN(C)C(=O)OC(C)(C)C)Oc2c(C(=O)O)cccc2C1=O | inactive |
| CNC[C@@H]1Oc2c(NC(=O)c3ccncc3)cccc2C(=O)N(C(C)C)C[C@H]1C | inactive |

Reference: PubChem BioAssay AID651845 (Broad Institute, 2012)
